The list is not random: actives were taken first. Their share in the collection is about 4.7%.
ADAM10 inh – ADAM10 inhibition, QFRET primary screen; O14672; recombinant ADAM10, EDANS/DABCYL FRET peptide cleavage, 3 h; inhibition, % at 7 µM; hit rate 0.62% among 370,000;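 active means inhibition above a per-campaign cutoff equal to the mean of compounds falling between control-based bounds plus 3 SD, cut at about 20% in these data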;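 further: 0% = DMSO wells while the 100% control is not disclosed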
Target sequence (O14672 214-748 limits assumed): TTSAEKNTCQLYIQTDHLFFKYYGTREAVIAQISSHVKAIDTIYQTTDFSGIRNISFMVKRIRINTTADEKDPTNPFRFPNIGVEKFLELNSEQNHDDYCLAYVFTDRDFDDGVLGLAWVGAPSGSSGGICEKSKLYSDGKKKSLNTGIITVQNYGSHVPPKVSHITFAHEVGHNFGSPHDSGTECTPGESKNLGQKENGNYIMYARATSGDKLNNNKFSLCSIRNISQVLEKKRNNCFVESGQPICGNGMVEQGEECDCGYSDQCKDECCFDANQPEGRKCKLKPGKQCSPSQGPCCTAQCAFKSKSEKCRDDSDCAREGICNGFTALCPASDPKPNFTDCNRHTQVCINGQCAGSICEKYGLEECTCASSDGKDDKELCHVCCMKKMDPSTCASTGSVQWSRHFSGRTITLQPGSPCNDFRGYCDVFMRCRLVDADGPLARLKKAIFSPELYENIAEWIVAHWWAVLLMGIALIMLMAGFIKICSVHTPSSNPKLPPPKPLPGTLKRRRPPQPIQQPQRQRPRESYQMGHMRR
Pemphigus Ab inh – human desmoglein-3 autoantibody binding inhibition; hit rate 0.48% among 310,000; binding (percent of control), % at 10 µM; DSG3-coupled beads, scFv-anti-DSG3-GFP binding, flow cytometry; active compounds read low;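 active means binding more than 3 SD below its plate's average and above zero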;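 further: hits lower antibody fragment binding to DSG3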
ADAM17 inh – inhibitors of human ADAM17; AID 720648; recombinant ADAM17, EDANS/DABCYL FRET peptide cleavage; inhibition, % at 6.95 µM; P78536; hit rate 0.83% among 370,000;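 active means inhibition above the mean of compounds lying between control limits plus 3 SD, set per campaign, cut at about 8.5% in these data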;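 further: 0% = DMSO-only wells as the low control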
MPTP block – permeability transition pore inhibition; hit rate 1.4% among 360,000; AID 602449; isolated mouse mitochondria, Ca2+ swelling absorbance, 30 min; inhibition, % at 10 µM;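 active means inhibition of 50% or more, scaled per plate between neutral and stimulator controls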;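 further: 0% = DMSO wells given calcium and 100% = 1 mM EGTA wells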
rCAG binder – binds r(CAG) RNA repeats; r(CAG) RNA repeat, TO-PRO-1 dye displacement fluorescence; inhibition, % at 3 µM; hit rate 1.3% among 370,000; AID 651821;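 active means inhibition above the plate cutoff, the mean of all test compounds on that plate plus 3 SD, cut at about 35% in these data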;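 further: 0% = DMSO alone and 100% = 100 µM mitoxantrone as full dye displacement; higher means more dye released from RNA so lower well fluorescence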
proKLK7 act – activates the human kallikrein-7 zymogen | purified proKLK7, EDANS-DABCYL substrate fluorescence; 100% is mature enzyme control, 0% vehicle | activation, % at 7 µM | hit rate 0.9% among 370,000;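 active means activation above the mean of all tested compounds plus 3 SD, computed per campaign excluding outliers beyond control limits, cut at about 13% in these data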
rCAG binder conf – r(CAG) RNA repeat binding, confirmation. shares compounds with rCAG binder. TO-PRO-1 dye displacement fluorescence. inhibition, % at 3 µM. hit rate 70% among 4,300. AID 652065;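 active means inhibition above a per-plate cutoff, the mean inhibition of sample wells plus 3 SD, cut at about 35% in these data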;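 further: loss of TO-PRO-1 fluorescence as compound displaces dye from 1x1 AA loop RNA; 0% = DMSO only wells and 100% = 100 µM mitoxantrone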
dCAG dye counter – counter-screen for rCAG RNA binders: DNA CAG dye complex inhibitors; shares compounds with rCAG binder; d(CAG) DNA oligo TO-PRO-1 dye displacement, fluorescence; inhibition, % at 3 µM; hit rate 94% among 4,300; AID 652068;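 active means inhibition above its plate's cutoff, the mean test-well inhibition plus 3 SD, cut at about 4.8% in these data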;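 further: 0% = DNA dye mix with DMSO and 100% = 100 µM mitoxantrone; hits displace the dye from DNA and so lower well fluorescence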
* hit, by the source's call; i = inactive; . = no result given.

SMILES	ADAM10 inh	Pemphigus Ab inh	ADAM17 inh	MPTP block	rCAG binder	proKLK7 act	rCAG binder conf	dCAG dye counter
COc1ccc(CN2C[C@@H](CO)O[C@@H](n3cnc4c(N5CCN(c6ccccc6)CC5)ncnc43)C2)cc1	3.1	.	0.6	0.3	5.5	0.5	.	.
Nc1nc2c(c(=O)[nH]1)C(c1cccc3ccccc13)C1=C(N2)c2ccccc2C1=O (centres undefined)	-0.6	41.0*	-1.4	-1.4	78.0*	0.4	57.1*	34.3*
O=C(C1CCCN1S(=O)(=O)c1ccc(Br)s1)N1CCc2ccccc2C1 (centres undefined)	-1.6	.	1.1	.	3.9	-0.5	.	.
O=C1CC(N2CCOCC2)=NC(=O)N1c1ccc(Br)cc1	-10.4	.	5.0	.	4.8	-0.5	.	.
c1coc(-c2nc3c([nH]2)CCc2nonc2-3)c1	-4.5	103.5	-3.4	-0.6	41.9*	-2.3	8.7	2.6
Cc1c(CCC(=O)O)c(=O)oc2cc(OCc3cccc(Cl)c3)ccc12	i	84.4	-345.1	1.6	38.4*	0.9	35.7*	9.1*
CCOC(=O)C1=C(C(=O)OCC)C2N(Cc3ccc(C#N)cc3)c3ccccc3[C@@]23C[C@@H](C(=O)OC)N(S(=O)(=O)c2ccccc2C)C3=N1 (some centres undefined)	1.0	.	1.4	.	15.2	-0.7	.	.
CC(=C\c1ccccc1)/C=C1/SC(=S)N(CCCC(=O)O)C1=O	5.4	104.6	-2.1	0.6	37.2*	-0.3	48.8*	14.5*
CCc1cc(=O)[nH]c(SCC(=O)NCc2ccc3c(c2)OCO3)n1	0.4	86.1	-2.0	-2.0	3.4	0.6	.	.
O=C(NNc1ccccc1[N+](=O)[O-])Nc1ccccc1	.	96.9	.	2.6	.	.	.	.
O=C(O)c1cccc2c(-c3ccccc3)c(-c3ccccc3)[nH]c12	5.6	99.7	-2.9	12.0	77.4*	-0.4	66.1*	22.9*
FC(F)(F)c1ccccc1Cc1c(-c2ccc(Cl)cc2)nc2ccc(Br)cn12	6.7	.	0.7	1.4	64.0*	-0.4	14.3	3.4
CCc1cccc(NC(=O)CSc2nnc(Cc3ccc(OC)cc3)c(=O)[nH]2)c1	-19.6	103.3	0.0	1.4	45.8*	-0.3	42.1*	9.3*
Cc1cccc(NC(=S)N/N=C/c2c[nH]c3ccccc23)c1	5.7	99.4	3.2	3.5	35.6*	-3.0	23.3	13.9*
CCO[C@@H]1OC(C(=O)N2CCCCCCC2)=C[C@H](c2ccc(C(F)(F)F)cc2)[C@H]1CCCO	8.3	99.1	2.8	-0.9	-1.7	-0.5	.	.
Cc1cc(C)cc(N(CC(=O)NC2CC3CCC2C3)S(C)(=O)=O)c1 (centres undefined)	-1.0	98.2	-0.5	-1.4	-1.7	0.0	.	.
O=C(Cc1ccc(F)cc1)N/N=C/c1ccc(-c2ccc(Cl)c(C(=O)O)c2)o1	-28.9	102.3	-4.8	-0.7	2.4	0.2	.	.
Cc1ccc(S(=O)(=O)N2[C@@H](c3ccc(F)cc3)C(C(=O)O)=CC[C@H]2c2cccs2)cc1	-2.3	102.4	-4.0	3.2	42.6*	0.8	36.8*	9.9*
CCOc1ccccc1N(CC(=O)NCCc1ccc(OC)c(OC)c1)S(=O)(=O)c1ccccc1	1.1	118.5	-0.8	-0.2	43.2*	0.3	1.8	0.3
COc1ccccc1CNC(=O)C[C@H]1CC[C@H]2[C@@H](COc3ccc(NC(=O)Nc4ccccc4)cc3C(=O)N2C)O1	2.3	.	-0.1	.	5.4	0.0	.	.
CCOC(=O)c1[nH]c2ccc(OC)cc2c1NC(=O)CN1CCSCC1	-371.6	.	-126.3	-0.2	-4.1	9.9	.	.
COc1ccc(CC(=O)Nc2ncc([N+](=O)[O-])s2)cc1OC	-9.8	107.0	-7.7	-1.6	20.3	1.1	.	.
COC(=O)c1ccccc1NC(=S)NC(NC(=O)COc1ccccc1)C(Cl)(Cl)Cl (centres undefined)	-3.3	108.3	3.7	22.7	6.6	-0.7	.	.
O=C(CSc1ccc(Cl)cc1)NC1=NN(c2ccccc2)C(=O)C1	-1.4	99.9	-1.9	-0.4	54.9*	-0.5	26.6	10.3*
O=C(Nc1ccc(Cl)cc1)Nc1ccc(Cl)c(Cl)c1	6.2	.	-1.2	.	10.7	0.0	.	.
